In the library only some 7.2% were active in any assay of this set; here they are far more common.
ALR H2O2 inh: inhibitors of human ALR sulfhydryl oxidase, primary screen, biochemical, H2O2 detection, HRP-luminol luminescence, single point; FAD-linked sulfhydryl oxidase ALR (Homo sapiens), P55789; inhibition, % (no concentration beside the values); actives 3.8% (n = 290,000); purified ALR, DTT oxidation; AID 485317, 2010;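 active = mean replicate inhibition above about 79%, with every replicate also reaching it, limit read from the data; inconclusive = only one of the two criteria met; inactive = mean below limit and not every replicate reaching it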
Target sequence (P55789 whole entry, looked up): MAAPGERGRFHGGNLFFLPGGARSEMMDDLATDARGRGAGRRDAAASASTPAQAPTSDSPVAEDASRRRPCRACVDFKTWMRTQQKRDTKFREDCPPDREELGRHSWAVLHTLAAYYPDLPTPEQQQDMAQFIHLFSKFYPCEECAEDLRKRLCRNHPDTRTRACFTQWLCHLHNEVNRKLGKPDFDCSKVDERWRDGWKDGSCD
AHR activator: AHR activators, primary screen, cell-based, luminescence, luciferase reporter, human; Aryl hydrocarbon receptor (Homo sapiens), P35869; AHR-responsive luciferase reporter cells; activation, % at 5 µM; actives 2.5% (n = 320,000); in the data active = activation above about 47%;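 also: 0% = vehicle wells and 100% = reference agonist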
VLA-4 inh: inhibition in human VLA-4 binding assay, primary screen, VLA-4 allosteric modulator project, MLPCN library, flow cytometry, VLA-4 expressing cells; inhibition, % (about 7 µM as worked out from the volumes in the protocol); Integrin alpha-4 (Homo sapiens), P13612; actives 0.2% (n = 330,000); ligand binding flow cytometry; AID 2557, 2010; in the data active = inhibition above about 50%
Efflux pump mplx: inhibitors of Candida efflux pumps in yeast, primary screen, S. cerevisiae, Nile Red, multiplex | actives 0.44% (n = 330,000) | S. cerevisiae Candida pump triplex | inhibition, % at 10 µM;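 active = plate passing quality check with inhibition over a set limit, or well fluorescence over plate mean plus 4 SD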;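 also: Nile Red retained in pooled yeast measured as flow cytometry median fluorescence; 0% = buffer negative control and 100% = Enniatin B positive control; higher means more Nile Red kept so more efflux inhibition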
SUMO Mot1 rescue: yeast Mot1-301 growth rescue at high temperature, primary screen, SUMOylation pathway inhibitor project, S. cerevisiae, ATP luminescence, 38.5C | AID 2716, 2010 | S. cerevisiae Mot1-301 growth rescue; percent above DMSO median, 100 means doubled | actives 1% (n = 320,000) | growth rescue, % at 18.8 µM;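 active = every valid replicate shows activation above 250% relative to neutral control wells; inactive = the rest, any valid replicate at or below 250%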;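 also: OY570 slx delta 5 strain wells were the positive control but not used for scaling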
A1 inh: caspase 3/7 activation in MEF A1-2A-BIM cells, primary screen, A1 inhibitor project, cell-based, luminescence, HTS. actives 0.066% (n = 330,000). caspase activation, % (no concentration beside the values). Caspase-Glo 3/7 luminescence, 3 h; percent of clofoctol response, vehicle zero;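 active = over half of replicate activation scores above 10%, or exactly half above 10 with the replicate mean above 10; inconclusive = replicate mean below 10 yet half the replicates above 10; inactive = over half of replicates below 10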
An asterisk follows results filed as active; ? = inconclusive; nt = no result given.

SMILES	ALR H2O2 inh	AHR activator	VLA-4 inh	Efflux pump mplx	SUMO Mot1 rescue	A1 inh
O=C(Nc1ccc(CSc2ccccc2)cc1)c1ccco1	-3	-2	-2	0	55	-7
CS(=O)(=O)Oc1ccc(/C=C2\C(=N)N3N=C(CC(=O)N4CCOCC4)SC3=NC2=O)cc1Cl	82*	2	5	0	-13	0
CN(C(=O)CSc1ncnc2sc3c(c12)CCCC3)C1CCS(=O)(=O)C1 (stereo not given)	-3	7	-9	0	-6	0
CCN(CC)C(=O)C(=O)c1cccn1-c1c(Cl)cccc1C#N	-13	2	9	0	-1	1
COc1cc(CN(C(=S)NCC(=O)NC2CC2)C2CCCC2)cc(OC)c1OC	-13	2	0	0	3	0
CC(C)Nc1nc(NC(C)C)nc(Oc2ccc(/C=N/O)cc2)n1	nt	0	0	0	15	-2
CCN(CC)S(=O)(=O)c1ccc(Cl)c(NC(=O)COC(=O)c2ccc([N+](=O)[O-])o2)c1	-23	-1	3	0	-6	0
Cc1ccc(C(=O)N2CCN=C2SCc2ccc([N+](=O)[O-])cc2)cc1C	99*	0	29	0	94	0
O=C1OC(c2ccc(Br)cc2)=N/C1=C\N1CCCCC1	-3	63*	-2	0	4	0
Oc1ccc(/C=N/Nc2ccc(C(F)(F)F)cn2)cc1	97*	-1	0	0	18	0
O=C(NCC1CCCCC1)c1cccc(S(=O)(=O)N2CCCC2)c1	-6	1	10	0	-23	1
O=C(CCC1CCCC1)c1c(O)c2ccccc2oc1=O	93*	14	7	0	-1	?
CCN(CC)CCNC(=O)Cn1ncc2ccccc2c1=O	-2	0	3	0	776*	-1
Cc1cc(NC(=S)Nc2ccc(C)c(Cl)c2)n[nH]1	97*	7	-11	0	13	1
CCN1CCN(S(=O)(=O)c2ccc(C(C)(C)C)cc2)CC1	nt	-1	3	0	48	0
COCCNC(=O)c1c(N)n(/N=C/c2ccc(F)cc2)c2nc3ccccc3nc12	-3	6	-10	0	-3	0
NNC(=O)c1ccccc1CO	79*	2	31	0	-12	0
COc1ccc(-c2cc3ccc(O)cc3oc2=O)cc1OC	99*	9	16	0	-5	-7
Cc1ccccc1-c1nc(CS(=O)(=O)CC(=O)NCCCN2CCN(C)CC2)c(C)o1	-4	-3	12	0	5	1
C=CCC1(N(C(C)=O)c2ccccc2C)CCCCC1	2	0	5	0	3	0
O=S(=O)(NCCCN1CCN(c2ccccc2F)CC1)c1cccc2cccnc12	95*	1	12	0	4	0
O=C(c1cn(-c2ccccc2)nc1-c1ccc(Cl)cc1)N1CCOCC1	2	-2	-18	0	331*	0
Cc1cc(C)c(C#N)c(SCc2nc3ccccc3[nH]2)n1	6	68*	-6	0	12	0
CCc1c(O)nc(SCC(=O)Nc2nc3ccccc3s2)n(C2CCCCC2)c1=O	92*	6	-4	0	4	0
CC1(C)CC(=O)C2=C(C1)Oc1ncn(CCCO)c(=N)c1C2c1ccccc1 (stereo not given)	-20	0	4	0	4	1
SMILES	ALR H2O2 inh	AHR activator	VLA-4 inh	Efflux pump mplx	SUMO Mot1 rescue	A1 inh
NS(=O)(=O)c1ccc(CCNC(=O)c2ccc(Cl)s2)cc1	-1	-6	-1	0	0	0
CCCn1c(C)cs/c1=N\C(=S)Nc1ccccc1	-3	48*	11	0	-18	0
CC1Oc2ccccc2C=C1/C=N/Nc1ccc(C(=O)O)cc1 (stereo not given)	92*	0	3	0	402*	-8
Cc1sc(NC(=S)Nc2ccc(F)cc2)c(C(N)=O)c1C	-39	81*	-11	0	414	0
Cc1[nH]c2ccc(-c3n[nH]c(=S)n3C)cc2c1C	98*	-3	0	0	3	0
CN(CC(=O)Nc1ccccc1Br)C(=O)CN1CCN(Cc2cccc(Cl)c2)CC1	nt	1	16	0	nt	nt
Nc1cccc(C(=O)NCCNC(=O)c2cccc(N)c2)c1	4	2	-7	-1	5	0
N#CC1=C(SCC(=O)Nc2ccc(C(=O)O)cc2)NC(=O)CC1c1ccco1 (stereo not given)	98*	1	-1	0	105	-1
O=[N+]([O-])c1ccc(O)c(/C=N/Nc2nn[nH]n2)c1	84*	5	-10	0	125	0
O=C(c1nc2nc(-c3ccccc3)cc(C(F)(F)F)n2n1)N1CCOCC1	-32	12	-1	0	nt	0
C/C(=N\Nc1nc(C)cc(-c2ccccc2)n1)c1ccc(O)cc1	96*	30	16	0	9	-1
Cc1cc(C)c2c(N)c(S(=O)(=O)Cc3ccccc3)sc2n1	91*	1	13	0	nt	1
CCOC(=O)N1CCC(Nc2c(NCCN3CCN(Cc4ccccc4)CC3)c(=O)c2=O)CC1	2	0	10	0	-19	0
COc1ccc(NC(=O)N2CCN(C(=O)C(Cc3ccc(F)cc3)NC(C)=O)CC2)cc1 (stereo not given)	nt	2	7	0	293	-1
Cc1cc(=O)[nH]c(SCc2ccccc2)n1	0	4	8	0	-8	-1
CC(NC(=O)NC12CC3CC(CC(C3)C1)C2)c1ccc2c(c1)OCO2 (stereo not given)	-5	2	14	0	-10	0
O=C(CCc1ccccc1)Nc1ccc(N2CCCCC2)cc1	29	1	12	-1	34	-1
Cc1cc(O)c(/C=N/Nc2ccc(Cl)cc2)c(=O)o1	98*	43	-6	0	127	-1
CCOc1ccc(CCNC(=O)C2CC(=O)N(c3ccccc3OCC)C2)cc1OCC (stereo not given)	-31	1	5	0	158	0
O=C(Nc1nc2ccc(F)cc2s1)C1=COCCO1	-6	48*	-49	0	-9	1
CCOC(=O)C(=O)Nc1ccccc1C(N)=O	-9	3	8	0	7	1
Cc1ccc(S(=O)(=O)N2CCOCC2)cc1NC(=O)c1cc([N+](=O)[O-])ccc1N1CCOCC1	-10	-1	2	0	24	1
